Source: PubChem BioAssay
GPR151 activ: activates the human receptor GPR151 | PathHunter beta-arrestin GPR151 cells, luminescence | activation, % at 11.2 µM | hit rate 1% among 650,000 | AID 1508602; in the data active means activation above about 4.9%;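 further: 0% = median of compound wells and 100% = cells with positive control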
MITF inh: blocks human microphthalmia-associated transcription factor | AlphaScreen MITF homodimerization, bead proximity signal | inhibition, % at 2.6 µM | hit rate 0.91% among 650,000 | AID 1259374; in the data active means inhibition above about 50%;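 further: 0% = vehicle wells with protein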
Target sequence (O75030 whole entry, looked up): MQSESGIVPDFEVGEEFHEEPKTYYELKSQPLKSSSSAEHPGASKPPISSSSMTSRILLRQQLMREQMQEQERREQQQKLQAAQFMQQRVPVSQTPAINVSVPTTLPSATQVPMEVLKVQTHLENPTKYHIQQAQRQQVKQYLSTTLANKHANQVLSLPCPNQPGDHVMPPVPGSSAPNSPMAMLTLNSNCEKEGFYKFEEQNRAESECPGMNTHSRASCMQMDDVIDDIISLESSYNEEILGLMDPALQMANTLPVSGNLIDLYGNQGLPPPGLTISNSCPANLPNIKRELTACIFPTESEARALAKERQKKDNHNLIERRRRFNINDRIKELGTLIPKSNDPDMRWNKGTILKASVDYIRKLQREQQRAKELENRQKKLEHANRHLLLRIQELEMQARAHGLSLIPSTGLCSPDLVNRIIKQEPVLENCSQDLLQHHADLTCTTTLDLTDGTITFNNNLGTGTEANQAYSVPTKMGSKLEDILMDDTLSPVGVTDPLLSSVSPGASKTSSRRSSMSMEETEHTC
FBW7 activator: activators of human E3 ligase FBW7. Q969H0. AlphaScreen FBW7–phospho-cyclin E peptide binding, activator screen. normalized activity (activation), % at 26.1 µM. hit rate 0.13% among 650,000; in the data active means normalized activity above about 1.9%;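 further: purified mutant Fbw7 with reduced substrate affinity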
TEAD-YAP inh: TEAD-YAP interaction inhibition. hit rate 1.4% among 640,000. inhibition, % at 9.12 µM. HEK-TIYL cells, TEAD-Gal4/YAP UAS-luciferase luminescence; in the data active means inhibition above about 32%;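 further: 0% = median of test compound wells and 100% = reference inhibitor wells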
GPR151 confirm: confirmation of human GPR151 activators; GPR151 PathHunter beta-arrestin cells, luminescence, 90 min; % of EA-reagent control over plate median; 6,700 tested, under 10 active; shares compounds with GPR151 activ; activation, % at 11.2 µM;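 active means mean percent activation across replicates above the confirmation screen cutoff of 4.91%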
GPR119 counter: activates human GPR119 in a GPR151 counter-screen. shares compounds with GPR151 activ. AID 1508611. hit rate 0.3% among 6,700. activation, % at 11.2 µM. GPR119 PathHunter beta-arrestin cells, luminescence, 90 min; 0 = compound-well median, 100 = enzyme-acceptor control;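 active means mean percent activation in the counterscreen above 29.09%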;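 further: counterscreen on off-target GPR119 to flag nonselective hits from the GPR151 activator screen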
Active calls of the source: *; ! = a repeat was not active. Hits are enriched below; roughly 3.4% of the tested compounds scored in any of these assays.

How did CCOC(=O)C1=CN(C(C)C)C=C(C(=O)OCC)C1c1cccc(O)c1 do in these assays?
GPR151 activ: 1.1; MITF inh: -5.3; FBW7 activator: -0.1; TEAD-YAP inh: -4.2

What do the screens show for `Cc1nc(SCC(=O)O)cc(-c2ccccc2)n1`?
GPR151 activ: 5.0*; MITF inh: -14.4; FBW7 activator: 0.2; TEAD-YAP inh: -4.6; GPR151 confirm: -0.5; GPR119 counter: -2.2

How did Cc1cc(=O)[nH]c(N/N=C/c2cc3c(cc2[N+](=O)[O-])OCO3)n1 do in these assays?
GPR151 activ: -0.7; MITF inh: -4.1; FBW7 activator: -0.1; TEAD-YAP inh: 10.7

What do the screens show for `Nc1ccccc1SC1CC(=O)N(Cc2ccccc2)C1=O` (stereo unspecified)?
GPR151 activ: 7.1*; MITF inh: 13.0; FBW7 activator: 0.3; TEAD-YAP inh: -24.0; GPR151 confirm: -0.4; GPR119 counter: -8.7

Results for O=C(OCC(=O)N1CCc2ccccc21)c1cc(F)c(F)cc1Cl ?
GPR151 activ: 1.0; MITF inh: -12.5; FBW7 activator: 0.1; TEAD-YAP inh: -9.6

What do the screens show for `CC(C)(C)Nc1c(-c2ccc(O)cc2)nc2ccccn12`?
GPR151 activ: -0.8; MITF inh: 20.1; FBW7 activator: 0.2; TEAD-YAP inh: -0.3

What do the screens show for `CCOC(=O)C1(CCc2ccccc2)CCN(C(=O)CSc2ncccn2)CC1`?
GPR151 activ: 5.6*; MITF inh: 4.7; FBW7 activator: 0.5; TEAD-YAP inh: -6.9; GPR151 confirm: 0.7; GPR119 counter: -3.3

Results for Cc1cccc(-n2cc(-c3ccccc3)c3c(NCCc4ccc(Cl)cc4)ncnc32)c1 ?
GPR151 activ: -0.3; MITF inh: -2.5; FBW7 activator: -0.2; TEAD-YAP inh: 0.1

How did CCCOC(=O)C1=C(C)NC2=C(C(=O)CCC2)C1c1cccnc1 (stereo unspecified) do in these assays?
GPR151 activ: 6.1*!; MITF inh: 1.5; FBW7 activator: -0.1; TEAD-YAP inh: 2.0; GPR151 confirm: 1.0; GPR119 counter: 2.6

Results for CCSc1nnc2n(-c3ccccc3)c(=O)c3c4c(sc3n12)CCCC4C (stereo unspecified) ?
GPR151 activ: 0.1; MITF inh: -9.6; FBW7 activator: -0.1; TEAD-YAP inh: -5.3

Results for COc1cc(C(=O)NNC(=O)CCN2CCCCC2)cc(OC)c1OC ?
GPR151 activ: 4.9*; MITF inh: -16.3; FBW7 activator: 0.1; TEAD-YAP inh: 9.1; GPR151 confirm: -0.8; GPR119 counter: -14.1

Results for CCCCc1ccc(-c2nc(C=Nc3ccc(Cl)c([N+](=O)[O-])c3)c(O)o2)cc1 ?
GPR151 activ: 1.7; MITF inh: 0.6; FBW7 activator: 0.0; TEAD-YAP inh: 11.4

How did O=C(N/N=C/c1ccccc1O)/C(=C\c1cccs1)NC(=O)c1ccccc1 do in these assays?
GPR151 activ: 1.2; MITF inh: -41.9; FBW7 activator: 0.0; TEAD-YAP inh: 13.9

Results for N#Cc1ccccc1NC(=O)CSc1nnc(-c2ccccc2)o1 ?
GPR151 activ: 2.4; MITF inh: 6.2; FBW7 activator: 0.2; TEAD-YAP inh: -14.1

What do the screens show for `C=CCSc1cccc2ccncc12`?
GPR151 activ: -0.1; MITF inh: 15.1; FBW7 activator: 0.0; TEAD-YAP inh: -2.5

How did CCOC(=O)C1=C(C)N=c2s/c(=C\c3sccc3C)c(=O)n2C1c1ccc(OC)c(OC)c1 (stereo unspecified) do in these assays?
GPR151 activ: 1.4; MITF inh: 1.3; FBW7 activator: -0.1; TEAD-YAP inh: 2.3

Results for Cc1cc(S(=O)(=O)N2CCCC(CNC(=O)c3cc4ccccc4[nH]3)C2)c(C)s1 (stereo unspecified) ?
GPR151 activ: 6.2*; MITF inh: 8.5; FBW7 activator: -0.2; TEAD-YAP inh: -0.1; GPR151 confirm: 0.2; GPR119 counter: -1.6

Results for CCCc1ccc(OCCCC(=O)Nc2nnc(COC)s2)cc1 ?
GPR151 activ: 6.9*; MITF inh: 4.6; FBW7 activator: 0.0; TEAD-YAP inh: -5.3; GPR151 confirm: 0.1; GPR119 counter: -4.0

How did COc1ccc(CCN2CCC(NCc3cccc(N(C)C)c3)CC2)cc1 do in these assays?
GPR151 activ: 5.5*!; MITF inh: 12.8; FBW7 activator: 0.4; TEAD-YAP inh: 4.6; GPR151 confirm: 0.3; GPR119 counter: -3.7

Results for c1ccc(-n2nnnc2CSc2nc3ccccc3o2)cc1 ?
GPR151 activ: 6.6*; MITF inh: -6.2; FBW7 activator: 0.0; TEAD-YAP inh: 6.0; GPR151 confirm: 0.4; GPR119 counter: 1.8

What do the screens show for `CC(=O)c1cccc(NC(=O)CCNc2c(N3CCCC3)c(=O)c2=O)c1`?
GPR151 activ: 0.2; MITF inh: 11.6; FBW7 activator: 0.1; TEAD-YAP inh: 5.3

Results for Oc1ccc(CCNc2ccnc(-c3ccccc3)n2)cc1 ?
GPR151 activ: 1.0; MITF inh: 24.9; FBW7 activator: 0.3; TEAD-YAP inh: -9.0

How did COc1ccc(CCN(C)CCCC(C#N)(c2cc(OC)c(OC)c(OC)c2)C(C)C)cc1OC (stereo unspecified) do in these assays?
GPR151 activ: 5.6*; MITF inh: -5.0; FBW7 activator: 0.0; TEAD-YAP inh: -4.5; GPR151 confirm: -1.2; GPR119 counter: -14.4

What do the screens show for `Cc1cnc(Nc2nc3ccccc3n2C)nc1NCCCN1CCCC1=O`?
GPR151 activ: 2.0; MITF inh: 7.0; FBW7 activator: -0.1; TEAD-YAP inh: -9.2

Results for CCN(CC)C(=O)C1CCCN(c2nc3ncnc(Nc4ccc(Oc5ccccc5)cc4)c3[nH]2)C1 (stereo unspecified) ?
GPR151 activ: 5.8*; MITF inh: 7.1; FBW7 activator: -0.1; TEAD-YAP inh: 5.6; GPR151 confirm: 0.8; GPR119 counter: 6.6

Results for Cc1cnc(NCc2ccc3c(c2)OCO3)nc1NCCCN1CCCC1=O ?
GPR151 activ: 5.6*; MITF inh: 5.6; FBW7 activator: 0.5; TEAD-YAP inh: -5.2; GPR151 confirm: 0.7; GPR119 counter: 2.5

What do the screens show for `Cc1sc2ncnc(Nc3ccncc3)c2c1C`?
GPR151 activ: 5.3*; MITF inh: 4.0; FBW7 activator: -0.1; TEAD-YAP inh: 8.0; GPR151 confirm: 0.3; GPR119 counter: 20.0

Results for COc1ccc(CCNc2nc(Nc3ccc(-n4ccnc4)cc3)nc3c2ncn3C2CCCCC2)cc1 ?
GPR151 activ: 6.1*; MITF inh: 15.7; FBW7 activator: -0.3; TEAD-YAP inh: 12.6; GPR151 confirm: 0.4; GPR119 counter: 2.4
